Reference: PubChem BioAssay AID1159580 (chemical genetic matrix, 2015)
Values joined by “and” are separate entries in the source; they are usually repeats but may differ in a detail not shown here. Equal entries are not always repeated. Screen size: about 5,500 compounds; about 2,000 (36%) were called active. About 18% were inconclusive and are not listed. This is one part of the list. A number with no mark means an inactive call. No stated cut-off is given here; in the data, active means normalized growth mostly below about 0.91 (no sharp cut-off); inconclusive means no clear call, values can overlap the other calls; inactive means mostly above about 0.92.

Experiment: chemical genetic growth profiling, strain panel (AID 1159580);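 further: tested at 20 µM; growth read once vehicle control cultures reached saturation at 30 °C; 1 = growth at the plate median or of vehicle wells; lower values mean less growth of the strain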
Settings: S. cerevisiae deletion strains, growth OD

ClC1=C(Cl)C2(Cl)C3C4C=CC(C4)C3C1(Cl)C2(Cl)Cl (configuration not stated)
normalized growth (locus YAL013W, strain DEP1, hits give low values): 0.989 | normalized growth (locus YAL021C, strain ccr4, hits give low values): 0.987 | normalized growth (locus YAL026C, strain drs2, hits give low values): 0.993 | normalized growth (locus YAL030W, strain snc1, hits give low values): 1 | normalized growth (locus YBL061C, strain skt5, hits give low values): 1.01 | normalized growth (locus YBR009C, strain hhf1, hits give low values): 0.992 | normalized growth (locus YBR021W, strain FUR4, hits give low values): 1 | normalized growth (locus YBR023C, strain chs3, hits give low values): 0.997 | normalized growth (locus YBR171W, strain sec66, hits give low values): 0.988 | normalized growth (locus YBR229C, strain ROT2, hits give low values): 0.997 | normalized growth (locus YBR231C, strain swc5, hits give low values): 1 | normalized growth (locus YBR279W, strain paf1, hits give low values): 1.01 | normalized growth (locus YCL011C, strain gbp2, hits give low values): 0.999 | normalized growth (locus YCL016C, strain dcc1, hits give low values): 0.999 | normalized growth (locus YCL029C, strain bik1, hits give low values): 0.972 | normalized growth (locus YCL061C, strain MRC1, hits give low values): 0.993 | normalized growth (locus YCL069W, strain vba3, hits give low values): 0.997 | normalized growth (locus YCR088W, strain abp1, hits give low values): 0.991 | normalized growth (locus YDL005C, strain med2, hits give low values): 0.999 | normalized growth (locus YDL035C, strain GPR1, hits give low values): 0.949 | normalized growth (locus YDL040C, strain nat1, hits give low values): 0.998 | normalized growth (locus YDL074C, strain BRE1, hits give low values): 0.969 | normalized growth (locus YDL101C, strain DUN1, hits give low values): 0.993 | normalized growth (locus YDL134C, strain PPH21, hits give low values): 0.992 | normalized growth (locus YDL185W, strain tfp1, hits give low values): 1 | normalized growth (locus YDL192W, strain arf1, hits give low values): 0.997 | normalized growth (locus YDR001C, strain nth1, hits give low values): 0.996 | normalized growth (locus YDR069C, strain doa4, hits give low values): 0.99 | normalized growth (locus YDR101C, strain arx1, hits give low values): 1 | normalized growth (locus YDR137W, strain rgp1, hits give low values): 0.956 | normalized growth (locus YDR150W, strain NUM1, hits give low values): 1 | normalized growth (locus YDR159W, strain sac3, hits give low values): 0.901 | normalized growth (locus YDR162C, strain NBP2, hits give low values): 1 | normalized growth (locus YDR195W, strain ref2): 0.955 | normalized growth (locus YDR297W, strain sur2, hits give low values): 1 | normalized growth (locus YDR318W, strain mcm21, hits give low values): 0.981 | normalized growth (locus YDR334W, strain swr1, hits give low values): 0.993 | normalized growth (locus YDR335W, strain msn5, hits give low values): 1 | normalized growth (locus YDR388W, hits give low values): 0.985 | normalized growth (locus YDR392W, strain spt3, hits give low values): 1 | normalized growth (locus YDR502C, strain sam2, hits give low values): 0.994 | normalized growth (locus YEL003W, strain gim4, hits give low values): 1 | normalized growth (locus YEL037C, strain rad23, hits give low values): 1 | normalized growth (locus YEL061C, strain CIN8 (second series), hits give low values): 1 | normalized growth (locus YEL061C, strain CIN8, hits give low values): 1 | normalized growth (locus YER015W, strain faa2, hits give low values): 1 | normalized growth (locus YER016W, strain bim1, hits give low values): 0.994 | normalized growth (locus YER110C, hits give low values): 0.99 | normalized growth (locus YER111C, strain swi4, hits give low values): 1 | normalized growth (locus YER155C, strain BEM2 (second series), hits give low values): 0.998 | normalized growth (locus YER155C, strain BEM2, hits give low values): 0.978 | normalized growth (locus YER167W, strain BCK2, hits give low values): 0.977 | normalized growth (locus YFR010W, strain ubp6, hits give low values): 0.988 | normalized growth (locus YGL078C, strain dbp3, hits give low values): 1 | normalized growth (locus YGL086W, strain mad1, hits give low values): 0.967 | normalized growth (locus YGL167C, strain pmr1, hits give low values): 0.983 | normalized growth (locus YGL173C, strain kem1, hits give low values): 0.992 | normalized growth (locus YGL227W, strain vid30, hits give low values): 0.996 | normalized growth (locus YGL240W, strain doc1, hits give low values): 0.981 | normalized growth (locus YGL248W, strain PDE1, hits give low values): 0.997 | normalized growth (locus YGL253W, strain hxk2, hits give low values): 0.983 | normalized growth (locus YGR078C, strain PAC10, hits give low values): 1.01 | normalized growth (locus YGR135W, strain pre9, hits give low values): 0.982 | normalized growth (locus YGR229C, strain SMI1, hits give low values): 0.952 | normalized growth (locus YGR252W, strain gcn5, hits give low values): 0.961 | normalized growth (locus YHR013C, strain ard1, hits give low values): 1.08 | normalized growth (locus YHR027C, strain rpn1, hits give low values): 0.988 | normalized growth (locus YHR030C, strain SLT2, hits give low values): 1 and 0.976 | normalized growth (locus YHR079C, strain IRE1 (second series), hits give low values): 0.983 | normalized growth (locus YHR079C, strain IRE1, hits give low values): 0.979 | normalized growth (locus YHR094C, strain hxt1, hits give low values): 1 | normalized growth (locus YHR129C, strain ARP1, hits give low values): 1 | normalized growth (locus YHR142W, strain chs7, hits give low values): 1.01 | normalized growth (locus YHR200W, strain rpn10, hits give low values): 0.99 | normalized growth (locus YIL066C, strain RNR3, hits give low values): 0.941 | normalized growth (locus YIL073C, strain SPO22, hits give low values): 0.874 | normalized growth (locus YIL125W, strain kgd1, hits give low values): 1 | normalized growth (locus YIR030C, strain dcg1, hits give low values): 0.991 | normalized growth (locus YJL092W, strain hpr5, hits give low values): 0.992 | normalized growth (locus YJL095W, strain BCK1 (second series), hits give low values): 0.994 | normalized growth (locus YJL095W, strain BCK1, hits give low values): 1.01 and 1.03 | normalized growth (locus YJL115W, strain asf1, hits give low values): 0.989 | normalized growth (locus YJL129C, strain trk1, hits give low values): 0.85 (active) | normalized growth (locus YJL134W, strain LCB3, hits give low values): 0.999 | normalized growth (locus YJL154C, strain vps35, hits give low values): 0.992 | normalized growth (locus YJL164C, strain tpk1, hits give low values): 0.981 | normalized growth (locus YJL166W, strain qcr8, hits give low values): 0.99 | normalized growth (locus YJL168C, strain set2, hits give low values): 0.991 | normalized growth (locus YJL187C, strain SWE1 (second series), hits give low values): 1 | normalized growth (locus YJL187C, strain SWE1, hits give low values): 1.01 | normalized growth (locus YJR043C, strain POL32, hits give low values): 0.981 | normalized growth (locus YJR066W, strain TOR1, hits give low values): 0.975
